Whole data set: some 18,000 sequences, median “log2 normalized intensity” near 0.36, cut for the highest 2% near 7.3. The list comes from a sample in which the highest values are over-represented; it also holds similar and randomly drawn sequences.

The assay concerns the target T1, HNF4alpha8 (COS-7 nuclear extract) (Homo sapiens, UniProt P41235-5 1-452).
T1 sequence: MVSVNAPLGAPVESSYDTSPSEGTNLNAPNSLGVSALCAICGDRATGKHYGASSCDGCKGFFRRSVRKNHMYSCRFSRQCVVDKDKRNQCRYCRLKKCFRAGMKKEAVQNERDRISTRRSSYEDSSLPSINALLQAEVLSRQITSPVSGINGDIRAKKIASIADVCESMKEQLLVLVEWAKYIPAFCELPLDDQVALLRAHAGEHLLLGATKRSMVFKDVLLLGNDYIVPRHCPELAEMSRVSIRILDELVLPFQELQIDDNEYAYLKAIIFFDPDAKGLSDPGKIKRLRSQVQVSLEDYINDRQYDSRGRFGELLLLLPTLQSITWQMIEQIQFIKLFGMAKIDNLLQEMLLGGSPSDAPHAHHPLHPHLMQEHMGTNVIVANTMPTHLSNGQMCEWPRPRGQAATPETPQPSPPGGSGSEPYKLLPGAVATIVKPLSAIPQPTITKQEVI
Briefly: protein-binding microarray; COS-7 nuclear extract on double-stranded Agilent 4x180k PBM; binding buffer, salt, pH and temperature not given in the material; high values mean tight binding. The conditions noted are these: chain copies: 2; label: 3' end of strand 1 on the slide; dsDNA, one strand shown. A digest of the protocol:
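Binding signal is the background-corrected, normalized gProcessedSignal calculated by Agilent software. It was measured by applying nuclear extracts of COS-7 cells transiently transfected with a human HNF4α isoform expression vector to a custom Agilent SurePrint G3 4x180k array of ~44,000 double-stranded ~60-nt test sequences in quadruplicate, then imaging bound HNF4α on an Agilent G2565CA scanner at 2-µm resolution.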
Consider “AAGAAACTCGTGGCATTTTTGCCCCTGCCCGCCTAGGGAGATTAGAGTATCGGTCGA”, for which the binding signal stood at 3.61 log2 normalized intensity.
The figure for “CCCCCGCAACTATTTATGAGTCTTGGGAATGCCTAGGGAGATTAGAGTATCGGTCGA” is 0.709 log2 normalized intensity; for “TTTTGATCAAGGAGGACTTTGGAATGGCAGGCCTAGGGAGATTAGAGTATCGGTCGA” it is 4.79 log2 normalized intensity; for “CTTTGACCCTGTTTTGTAAACTCCCTTTGAGCCTAGGGAGATTAGAGTATCGGTCGA” it is 2.04 log2 normalized intensity.
With “GTCAGTCTTTGTTCTAGTAAGGCCTTCAAAGCCTAGGGAGATTAGAGTATCGGTCGA” the figure was 0.595 log2 normalized intensity.
With “GTACTTTGTACATGGGAATAGACATTCCAGGCCTAGGGAGATTAGAGTATCGGTCGA” the figure was 1.99 log2 normalized intensity; with “GGAGACCTGAAACTAGACCAAGAAGACTTTGCCTAGGGAGATTAGAGTATCGGTCGA”, -0.267 log2 normalized intensity; with “ACTGACCTTTGAGAGTCAACACTGAAATAGGCCTAGGGAGATTAGAGTATCGGTCGA”, 2.06 log2 normalized intensity.
For the sequence “ATGGGACCTTTGCCCTTCTTGTTAACCTCCGCCTAGGGAGATTAGAGTATCGGTCGA”, the binding signal worked out at 4.54 log2 normalized intensity.
The figure for “TAGACATAGGTTATAAACTTGTTTGGGATTGCCTAGGGAGATTAGAGTATCGGTCGA” is 0.308 log2 normalized intensity.
With “CCTTTGAGGAGGCCTTTCCTGACCCCTCCTGCCTAGGGAGATTAGAGTATCGGTCGA” the figure was 4.78 log2 normalized intensity; with “AATCATGGGCCCACAGATGATCAAAGGTCAGCCTAGGGAGATTAGAGTATCGGTCGA”, 7.91 log2 normalized intensity; with “ATGCTATCTCCCAGTTCTTTTGACCTTTGCGCCTAGGGAGATTAGAGTATCGGTCGA”, 8.5 log2 normalized intensity.
With “TGACCTTTGCTCCAGTTCCCAATAATTTCCGCCTAGGGAGATTAGAGTATCGGTCGA” the figure was 5.13 log2 normalized intensity.
Consider “CCTGAGGTGTGAGAGGGCAAAGGTCACAGCGCCTAGGGAGATTAGAGTATCGGTCGA”, for which the binding signal turned out to be 8.73 log2 normalized intensity.
The figure for “GCTAGTAAGGAGCTGAGTCATAGTGGACTTGCCTAGGGAGATTAGAGTATCGGTCGA” is 4.03 log2 normalized intensity.
With “TTTTTGGCCTTTACCCCTTGAGTTTGAACTGCCTAGGGAGATTAGAGTATCGGTCGA” the figure was 4.12 log2 normalized intensity.
The figure for “CTTATCAGCAGCTGGGGTGACTGATTGGAGGCCTAGGGAGATTAGAGTATCGGTCGA” is 0.845 log2 normalized intensity; for “GCTAAGAGACAGCTCCACAGCTGGACTTTGGCCTAGGGAGATTAGAGTATCGGTCGA” it is 5.9 log2 normalized intensity; for “GTCAGAGTGCTGCATGCAAAAAGGCTGACCGCCTAGGGAGATTAGAGTATCGGTCGA” it is 1.75 log2 normalized intensity.
For “TGCTCACGTTTTCCTGCTGACCCTCTCCCCGCCTAGGGAGATTAGAGTATCGGTCGA”, the binding signal came to 4.22 log2 normalized intensity.
Take “TTTCTCTTTTGACCTTTGGACTTTCACATTGCCTAGGGAGATTAGAGTATCGGTCGA”: the binding signal worked out at 11 log2 normalized intensity.
Take “CAATCAGCCTTAGGTATGCCCCATGGTAAGGCCTAGGGAGATTAGAGTATCGGTCGA”: the binding signal amounted to 1.49 log2 normalized intensity.
With “GCAAACCTACCTGAACTTTGCCCCAGAGGAGCCTAGGGAGATTAGAGTATCGGTCGA” the figure was 6.74 log2 normalized intensity.
With “CAAGGGTCAGTTCATTAAAAAAAAAAAAAAGCCTAGGGAGATTAGAGTATCGGTCGA” the figure was 0.208 log2 normalized intensity; with “CCATGACCTTTGTACTAATGATTTGTAAATGCCTAGGGAGATTAGAGTATCGGTCGA”, 6.03 log2 normalized intensity.
The figure for “AAGGACAAAGGTCATGTTTTCAAACAATGAGCCTAGGGAGATTAGAGTATCGGTCGA” is 5.49 log2 normalized intensity.
Turning to “AAACAGAGGCTGAAATGGTTACAAAGGTCAGCCTAGGGAGATTAGAGTATCGGTCGA”, the binding signal was 5.42 log2 normalized intensity.
Consider “TACTCATGTGGTCCTAAGACTAACCTTTGAGCCTAGGGAGATTAGAGTATCGGTCGA”, for which the binding signal worked out at 7.11 log2 normalized intensity.
Take “AGATCAGATGGGGTGAACTTTGGACCACATGCCTAGGGAGATTAGAGTATCGGTCGA”: the binding signal worked out at 8.04 log2 normalized intensity.
The figure for “GTGTGTGGCCTGCACAGTTGCACAATGTCAGCCTAGGGAGATTAGAGTATCGGTCGA” is 0.815 log2 normalized intensity; for “CCAGGCTGATTTAGCTATTTGACCTTCGGCGCCTAGGGAGATTAGAGTATCGGTCGA” it is 5.84 log2 normalized intensity.
Regarding “CTCTTTGGTGCAAAGGTCAGGACAAGGCTCGCCTAGGGAGATTAGAGTATCGGTCGA”, the binding signal worked out at 4.73 log2 normalized intensity.
The figure for “CGCTCCCCGACCTCCTGCTGCAGCTCTGGGGCCTAGGGAGATTAGAGTATCGGTCGA” is -0.577 log2 normalized intensity.
The figure for “ACACACAATAAGGACTTTGGACCGTCTTGTGCCTAGGGAGATTAGAGTATCGGTCGA” is 8.19 log2 normalized intensity.
With “TGATCCATTCTACCCCTGTGGTTGACCTTTGCCTAGGGAGATTAGAGTATCGGTCGA” the figure was 8.51 log2 normalized intensity.
“CCTCTTGCGTGTTATCTATGGAACATGGACGCCTAGGGAGATTAGAGTATCGGTCGA”: the binding signal was 2.5 log2 normalized intensity.
With “CTCTCCAAGCCAGAAAGATGTTTGCCCCAAGCCTAGGGAGATTAGAGTATCGGTCGA” the figure was 2.94 log2 normalized intensity.
For “GCAGAGGGACAACTGAGTTACGTAATGTGTGCCTAGGGAGATTAGAGTATCGGTCGA”, the binding signal was found to be 0.932 log2 normalized intensity.
The figure for “CCATCCTACAGGGTATGAATTTAACCTTTGGCCTAGGGAGATTAGAGTATCGGTCGA” is 4.92 log2 normalized intensity.
With “CTGAAGAATTTGGACTTTGCACTAAAAGCCGCCTAGGGAGATTAGAGTATCGGTCGA” the figure was 7.57 log2 normalized intensity; with “CACCTTCTTTCTCCCAGAGGTCGATCTGATGCCTAGGGAGATTAGAGTATCGGTCGA”, 2.25 log2 normalized intensity.
Take “TATGTCTCTCCTATTCAGGTATTTGCTCTGGCCTAGGGAGATTAGAGTATCGGTCGA”: the binding signal was determined as 0.488 log2 normalized intensity.
Take “CATTCTACCCCTGTGGTTGACCTTTAGTCTGCCTAGGGAGATTAGAGTATCGGTCGA”: the binding signal was 8.33 log2 normalized intensity.
With “GTCCAGAGTTTAAATGACCTCTGCCCTTCCGCCTAGGGAGATTAGAGTATCGGTCGA” the figure was 7.43 log2 normalized intensity.
On to “CACAGTGTTATTTGCTGAGGTGGGGGAGGTGCCTAGGGAGATTAGAGTATCGGTCGA”, for which the binding signal was 0.772 log2 normalized intensity.
The figure for “GTCCAAAGGTCAGCAAGCCTGGAGTTCTGAGCCTAGGGAGATTAGAGTATCGGTCGA” is 5.05 log2 normalized intensity.
With “TATGTGCTCACTCCTGGGACAAGGACTTTGGCCTAGGGAGATTAGAGTATCGGTCGA” the figure was 3.11 log2 normalized intensity; with “TGGCTGGCGGCTAGTGTACAGGTGACCTTTGCCTAGGGAGATTAGAGTATCGGTCGA”, 7.84 log2 normalized intensity.
With “ATTCCCTTTCTCCTCCCCTCCCCTCCCCCCGCCTAGGGAGATTAGAGTATCGGTCGA” the figure was 6.78 log2 normalized intensity; with “CTAAGAGATTTGAATATGTACATGGACTTTGCCTAGGGAGATTAGAGTATCGGTCGA”, 6.92 log2 normalized intensity.
For “TCCAAAATACGACCTTTGGACAGGGTGACGGCCTAGGGAGATTAGAGTATCGGTCGA”, the binding signal was 7.56 log2 normalized intensity.
With “ATCTCACACAGTACTTTGTACATGGGAATAGCCTAGGGAGATTAGAGTATCGGTCGA” the figure was 1.8 log2 normalized intensity; with “CTTAGAATCGAATTGTGAAACTCAGAATCAGCCTAGGGAGATTAGAGTATCGGTCGA”, -0.796 log2 normalized intensity.
With “GACCTCATGTAGTCACATACCTATGCAAACGCCTAGGGAGATTAGAGTATCGGTCGA”, the binding signal worked out at 1.02 log2 normalized intensity.
With “ACCCACCCACCTATGTCCTTATCCTCATTGGCCTAGGGAGATTAGAGTATCGGTCGA” the figure was 0.831 log2 normalized intensity; with “GAAAGGATCTCACCCAAACCATCCCAGGCAGCCTAGGGAGATTAGAGTATCGGTCGA”, 3.1 log2 normalized intensity.

The values are drawn from publication PMC10726135, “HNF4α isoforms regulate the circadian balance between carbohydrate and lipid metabolism in the liver”.
